In PubChem BioAssay (NCATS):
Results filed as inconclusive are left out. The source made the active and inactive calls. Calls come from the whole dose curve; as a rule, active = well fitted curve in the direction sought with a large enough effect; inconclusive = small, poorly fitted or top-dose-only effect, or another doubt; inactive = no such curve, though single readings can be large; an effect the other way counts as inactive or inconclusive.

Experiments:
[1] = test system: NIH3T3; test: Cytotoxic Profiling of Annotated Libraries Using Quantitative High-Throughput Screening (AID 1296008); settings: Five cell lines viability, CellTiter-Glo ATP luminescence, 48-72 h; active compounds read low; note: nearly all actives have a fitted effect of over 60% in size
Summary of the method: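 Cytotoxicity was measured as CellTiter-Glo ATP luminescence, read after 10 min at room temperature. Compound treatment of the cells lasted 48 or 72 hr at 37 degrees Celsius in a qHTS format.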

[2] = test system: HACAT; test: qHTS assay to identify novel small-molecules to repurpose for Merkel cell carcinoma treatment (AID 1296009); settings: MCC and control cell lines, CellTiter-Glo viability, 72 h; at 44.8 µM (top of the series) unless noted; note: nearly all actives have a fitted effect of over 60% in size
Summary of the method: (§1)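 72 hr, 37 degree celsius; NPC 8-pt / MIPE 11-pt dose response; compound pinned in DMSO; CellTiter-Glo, 10 min RT, luminescence; normalized to no-cell and DMSO controls.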

[3] = test system: MCC-13; test: as above; settings: MCC and control cell lines, CellTiter-Glo viability, 72 h; series mostly up to 46 µM
Summary of the method: as §1

[4] = test system: MCC-26; test: as above; settings: MCC and control cell lines, CellTiter-Glo viability, 72 h; series mostly up to 46 µM
Summary of the method: as §1

[5] = test system: MKL-1; test: as above; settings: MCC and control cell lines, CellTiter-Glo viability, 72 h; series mostly up to 46 µM
Summary of the method: as §1

[6] = test system: MKL-2; test: as above; settings: MCC and control cell lines, CellTiter-Glo viability, 72 h; series mostly up to 46 µM
Summary of the method: as §1

[7] = test system: UISO; test: as above; settings: MCC and control cell lines, CellTiter-Glo viability, 72 h; series mostly up to 46 µM
Summary of the method: as §1

[8] = test system: WaGa; test: as above; settings: MCC and control cell lines, CellTiter-Glo viability, 72 h; series mostly up to 46 µM
Summary of the method: as §1

[9] = test system: C33A; test: Primary qHTS to identify gynecologic anti-cancer compounds using libraries of approved drugs and bioactive compounds (AID 1345084); settings: Gynecologic cancer cell panel viability, ATPlite luminescence, 48 h; series mostly up to 57.5 µM; note: nearly all actives have a fitted effect of over 55% in size
Summary of the method: (§2)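 In this quantitative HTS, cell killing is estimated from loss of ATP-dependent luciferase light. Cells see five compound concentrations over a 48 h exposure.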

[10] = test system: CAOV3; test: as above; settings: Gynecologic cancer cell panel viability, ATPlite luminescence, 48 h; series mostly up to 57.5 µM
Summary of the method: as §2

[11] = test system: CASKI; test: as above; settings: Gynecologic cancer cell panel viability, ATPlite luminescence, 48 h; series mostly up to 57.5 µM
Summary of the method: as §2

[12] = test system: Es-2; test: as above; settings: Gynecologic cancer cell panel viability, ATPlite luminescence, 48 h; series mostly up to 57.5 µM
Summary of the method: as §2

[13] = test system: HeLa; test: as above; settings: Gynecologic cancer cell panel viability, ATPlite luminescence, 48 h; series mostly up to 57.5 µM
Summary of the method: as §2

[14] = test system: Hek293T; test: as above; settings: Gynecologic cancer cell panel viability, ATPlite luminescence, 48 h, control line for the selectivity index; series mostly up to 57.5 µM
Summary of the method: as §2

[15] = test system: JEG-3; test: as above; settings: Gynecologic cancer cell panel viability, ATPlite luminescence, 48 h; series mostly up to 57.5 µM
Summary of the method: as §2

[16] = test system: OV90; test: as above; settings: Gynecologic cancer cell panel viability, ATPlite luminescence, 48 h; series mostly up to 57.5 µM
Summary of the method: as §2

[17] = test system: PA-1; test: as above; settings: Gynecologic cancer cell panel viability, ATPlite luminescence, 48 h; series mostly up to 57.5 µM
Summary of the method: as §2

[18] = test system: SKOV3; test: as above; settings: Gynecologic cancer cell panel viability, ATPlite luminescence, 48 h; series mostly up to 57.5 µM
Summary of the method: as §2

[19] = test system: NIH3T3; test: qHTS assay to identify novel small-molecules to repurpose for Merkel cell carcinoma treatment (AID 1296009); settings: MCC and control cell lines, CellTiter-Glo viability, 72 h; at 44.8 µM (top of the series) unless noted; note: nearly all actives have a fitted effect of over 60% in size
Summary of the method: as §1
% is set by controls: 0 for no effect and ±100 for the full control effect.

OCC(O)CS (centres undefined)
inactive: max response [1] 0.523% | outcome [2] | outcome [3] | outcome [4] | outcome [5] | outcome [6] | outcome [7] | outcome [8] | outcome [9] | outcome [10] | outcome [11] | outcome [12] | outcome [13] | outcome [14] | outcome [15] | Potency [16] | outcome [17] | outcome [18]

Cc1ccc(S(=O)(=O)NC(=O)NC2CCCCCCC2)cc1
inactive: max response [1] 3.55% | outcome [2] | outcome [3] | outcome [4] | outcome [5] | outcome [6] | outcome [7] | outcome [8] | outcome [9] | outcome [10] | outcome [11] | outcome [12] | outcome [13] | outcome [14] | outcome [15] | Potency [16] | outcome [17] | outcome [18]

Cc1cc(OI)c(C(C)C)cc1-c1cc(C(C)C)c(OI)cc1C
inactive: max response [1] -2.54% | outcome [2] | outcome [3] | outcome [4] | outcome [5] | outcome [6] | outcome [7] | outcome [8] | outcome [9] | outcome [10] | outcome [11] | outcome [12] | outcome [13] | outcome [14] | outcome [15] | Potency [16] | outcome [17] | outcome [18]

NC(N)=NS(=O)(=O)c1ccc(N)cc1
inactive: outcome [1] | outcome [2] | outcome [3] | outcome [4] | outcome [5] | outcome [6] | outcome [19] | outcome [7] | outcome [8] | outcome [9] | outcome [11] | outcome [12] | outcome [13] | outcome [14] | outcome [15] | Potency [16] | outcome [17] | outcome [18]

CC(=O)N[C@@H](CC(C)C)C(=O)O
inactive: max response [1] -1.86% | outcome [2] | outcome [3] | outcome [4] | outcome [5] | outcome [6] | outcome [7] | outcome [8] | outcome [9] | outcome [10] | outcome [11] | outcome [12] | outcome [13] | outcome [14] | outcome [15] | Potency [16] | outcome [17] | outcome [18]

Cn1c(=O)c2c(ncn2CCO)n(C)c1=O
inactive: max response [1] -3.21% | outcome [2] | outcome [3] | outcome [4] | outcome [5] | outcome [6] | outcome [7] | outcome [8] | outcome [9] | outcome [10] | outcome [11] | outcome [12] | outcome [13] | outcome [14] | outcome [15] | Potency [16] | outcome [17] | outcome [18]

CCN[C@H]1CN(CCCOC)S(=O)(=O)c2sc(S(N)(=O)=O)cc21
inactive: outcome [1] | outcome [2] | outcome [3] | outcome [4] | outcome [5] | outcome [6] | outcome [19] | outcome [7] | outcome [8] | outcome [9] | outcome [11] | outcome [12] | outcome [13] | outcome [14] | outcome [15] | Potency [16] | outcome [18]

CC[C@H](C)[C@H](N)C(=O)O
inactive: max response [1] -5.18% | outcome [2] | outcome [3] | outcome [4] | outcome [5] | outcome [6] | outcome [7] | outcome [8] | outcome [9] | outcome [10] | outcome [11] | outcome [12] | outcome [13] | outcome [14] | outcome [15] | Potency [16] | outcome [17] | outcome [18]

CC[N+](CC)(CC(=O)Nc1c(C)cccc1C)Cc1ccccc1
inactive: max response [1] 1.97% | outcome [2] | outcome [3] | outcome [4] | outcome [5] | outcome [6] | outcome [7] | outcome [8] | outcome [9] | outcome [10] | outcome [11] | outcome [12] | outcome [13] | outcome [14] | outcome [15] | Potency [16] | outcome [17] | outcome [18]

C[N+]1(C)CCCC(OC(=O)C(O)(c2ccccc2)c2ccccc2)C1 (centres undefined)
inactive: max response [1] 4.37% | outcome [2] | outcome [3] | outcome [4] | outcome [5] | outcome [6] | outcome [7] | outcome [8] | outcome [9] | outcome [10] | outcome [11] | outcome [12] | outcome [13] | outcome [14] | outcome [15] | Potency [16] | outcome [17] | outcome [18]

Cn1cc(C(=O)[C@@H]2CCc3nc[nH]c3C2)c2ccccc21
inactive: max response [1] -0.574% | outcome [2] | outcome [3] | outcome [4] | outcome [5] | outcome [6] | outcome [7] | outcome [8] | outcome [9] | outcome [10] | outcome [11] | outcome [12] | outcome [13] | outcome [14] | outcome [15] | Potency [16] | outcome [17] | outcome [18]

O=C(O)COC(=O)Cc1ccccc1Nc1c(Cl)cccc1Cl
inactive: max response [1] 1.68% | outcome [2] | outcome [3] | outcome [4] | outcome [5] | outcome [6] | outcome [7] | outcome [8] | outcome [9] | outcome [10] | outcome [11] | outcome [12] | outcome [13] | outcome [14] | outcome [15] | Potency [16] | outcome [17]

CCOC(=O)OC(C)OC(=O)[C@@H]1N2C(=O)[C@@H](NC(=O)[C@H](N)c3ccccc3)[C@H]2SC1(C)C (some centres undefined)
inactive: outcome [1] | outcome [2] | outcome [3] | outcome [4] | outcome [5] | outcome [6] | outcome [19] | outcome [7] | outcome [8] | outcome [9] | outcome [11] | outcome [12] | outcome [13] | outcome [14] | outcome [15] | Potency [16] | outcome [17] | outcome [18]

O=c1[nH]c(=O)n([C@H]2C[C@H](O)[C@@H](CO)O2)cc1I
inactive: outcome [1] | outcome [2] | outcome [3] | outcome [4] | outcome [5] | outcome [6] | outcome [19] | outcome [8] | outcome [9] | outcome [11] | outcome [12] | outcome [13] | outcome [14] | outcome [15] | Potency [16] | outcome [17] | outcome [18]
